The record followed here is PubChem BioAssay (EPA / NIEHS).

Assay [1] is described as follows: APR_HepG2_CellCycleArrest_24hr: Apredica 24-hour HepG2 Assay for Cell Cycle Arrest (AID 2282905).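 Also: cell cycle arrest scored as ratio of 2N to 4N nuclear DNA content.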 The conditions noted are these: imaging, actives raise or lower the signal. In outline: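 Step one: dose HepG2 with test compounds, 0.39–200 uM, 0.5% DMSO, 24 hr. Step two: fix, permeabilize, stain nuclei with Hoechst 33342. Step three: image six fields per well at 20x, quantify DNA content, fit bidirectionally relative to DMSO.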

The nature of assay [2]: APR_HepG2_NuclearSize_24hr: Apredica 24-hour HepG2 Assay for Nuclear Size (AID 2282907). The following applies: high-content imaging, actives raise or lower the signal. In outline:
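After fixation and permeabilization, 24-hr-treated HepG2 cells were stained with Hoechst 33342 and imaged on an ArrayScan (20x). Doses spanned 0.39–200 uM in duplicate. Nuclear diameter changes in either direction were fitted relative to 0.5% DMSO controls.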

Assay [3] is described as follows: APR_HepG2_CellLoss_24hr: Apredica 24-hour HepG2 Assay for Cell Loss (AID 2282908).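 As to AC50: fit in both directions so a hit may be cell loss or gain.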 The following applies: high-content imaging. In outline:
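Duplicate wells received compound at ten concentrations (0.39–200 uM; final DMSO 0.5% v/v). After fixation with formaldehyde, nuclei stained with Hoechst 33342 were imaged at 20x. Loss or gain of cell count was fitted relative to DMSO controls.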

Assay [4] is described as follows: APR_HepG2_MicrotubuleCSK_24hr: Apredica 24-hour HepG2 Assay for Microtubule CSK Stabilty (AID 2282909). The following applies: HepG2 microtubule cytoskeleton imaging, actives raise or lower the signal. An outline of the steps: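 Microtubule stability is scored from tubulin immunofluorescence in fixed HepG2 cells imaged at 20x. Cells receive ten compound concentrations up to 200 uM for 24 h; taxol and DMSO serve as positive and negative controls.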

The nature of assay [5]: APR_HepG2_MitoticArrest_24hr: Apredica 24-hour HepG2 Assay for Mitotic Arrest (AID 2282910). The conditions noted are these: high-content imaging, actives raise or lower the signal. An outline of the steps:
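High-content imaging of fixed HepG2 cells labeled with Hoechst 33342 and anti-phospho-histone H3, after 24 h treatment. Ten concentrations 0.39 to 200 uM in duplicate, final DMSO 0.5%; changes fitted both directions relative to DMSO.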

Assay [6] can be described thus: APR_HepG2_MitoMembPot_24hr: Apredica 24-hour HepG2 Assay for Mitochondrial Membrane Potential (AID 2282911). The conditions noted are these: imaging, actives raise or lower the signal. In outline:
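Human hepatoma HepG2 cultures received ten compound concentrations up to 200 uM for 24 hr. Membrane-potential dye signal, captured by automated fluorescence microscopy, was scored for gain or loss against DMSO controls.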

The nature of assay [7]: APR_HepG2_MitoMass_24hr: Apredica 24-hour HepG2 Assay for Mitochondrial Mass (AID 2282912). The conditions noted are these: high-content imaging, actives raise or lower the signal. In outline: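 Readout: fluorescence of MitoTracker Red CMXRos (250 nM, added 30 min pre-fixation) in fixed HepG2 cells imaged by HCS. Exposure lasted 24 hr at 0.39–200 uM; increases and decreases were both fitted relative to DMSO.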

Assay [8] can be described thus: APR_HepG2_p53Act_24hr: Apredica 24-hour HepG2 Assay for p53 Activation (AID 2282913).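 Also: p53 protein immunofluorescence averaged per cell in HepG2 with Hoechst nuclei.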 The following applies: high-content imaging, actives raise or lower the signal. An outline of the steps:
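Automated fluorescence imaging quantifies p53 immunostaining in HepG2 cells after a 24 hr exposure (0.39–200 uM, duplicate, 0.5% DMSO). Nuclei are located by Hoechst 33342 staining.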

Assay [9] can be described thus: APR_HepG2_CellCycleArrest_72hr: Apredica 72-hour HepG2 Assay for Cell Cycle Arrest (AID 2282914). The following applies: high-content imaging, actives raise or lower the signal. An outline of the steps: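 Cell cycle arrest in HepG2 was scored from nuclear DNA content after 72 hr compound treatment (0.39–200 uM). Activity, either gain or loss, was fitted against the DMSO baseline.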

Assay [10] in a line: APR_HepG2_CellLoss_72hr: Apredica 72-hour HepG2 Assay for Cell Loss (AID 2282915). The following applies: high-content imaging. An outline of the steps:
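Cell number comes from Hoechst 33342-labelled nuclei, imaged at 20x after 3.7% formaldehyde fixation. Dosing was 0.39–200 uM, ten concentrations in duplicate, 0.5% DMSO final, for 72 h. Bidirectional fit relative to DMSO baseline.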

Activity calls are given as the source filed them. The calls were made as follows: active = hit-call score of the fitted dose curve at least 0.9, where 1 is the maximum; inactive = score below 0.9.

As usually defined, the AC50 is the concentration at which the activity in the assay is half-maximal. Consider `CCCCC(CC)COC(=O)c1ccc(C(=O)OCC(CC)CCCC)cc1` (centres undefined), for which the molecule was called inactive in assay [1], in [2], in assay [3], in [4], in assay [5] and in assay [6]. Also, the molecule was called inactive in [7], in assay [8] and in assay [10]. Moreover, the AC50 in assay [9] is 32.4 µM (active).

For `O=C(O)CCN(C1(C(=O)NO)CCCC1)S(=O)(=O)c1ccc(Oc2ccc(F)cc2)cc1`, the molecule was called inactive in [1], in assay [2], in [3], in [4], in [5] and in assay [6]. Further, the call in [7], in assay [8], in assay [9] and in [10] was inactive.

Regarding `C=CC(=C)CCC=C(C)C`, the molecule was called inactive in assay [1], in [2], in assay [3], in assay [4], in assay [5] and in assay [6]. Besides, the call in assay [7], in [8], in assay [9] and in assay [10] was inactive.

Consider `CC(=O)c1ccc2c(c1)[C@H](NC(=O)c1ccc(F)cc1)[C@@H](O)C(C)(C)O2`, for which the result in [1], in assay [2], in assay [3], in [4], in [5] and in [6] was inactive. Moreover, the outcome in assay [7], in assay [8], in [9] and in [10] was inactive.

Regarding `CCOc1cccc(-n2cc(C(=O)N3CCN(c4cc(C(=O)O)c5ccccc5c4)CC3)nc2-c2ccc(C)cc2)c1`, the AC50 is 97.5 µM (active) in [1]; 88.3 µM (active) in assay [3]; 101 µM (active) in [4]; 97.5 µM (active) in assay [5]; 104 µM (active) in assay [7]; 99.3 µM (active) in assay [8]. The AC50 was 96 µM (active) in [9] and 81.9 µM (active) in assay [10]. For the same molecule, the molecule was classed as inactive in assay [2] and in assay [6].

With `Oc1ccc2c(c1)-c1ccccc1C2`, the molecule was called inactive in [1], in assay [2], in assay [4] and in [6]. For the same molecule, the AC50 was 100 µM (active) in [3]; 116 µM (active) in assay [5]; 111 µM (active) in assay [7]; 100 µM (active) in [8]; 124 µM (active) in [9]; 86.1 µM (active) in [10].

`CC(C)=CCCC(C)=CC=O`: the outcome in assay [1], in assay [2], in assay [3], in [4], in assay [5] and in assay [6] was inactive. Further, the molecule was called inactive in [7], in [8], in [9] and in [10].

`Nc1ccc(Nc2ccccc2)cc1`: the molecule was called inactive in assay [1], in assay [2], in assay [3], in assay [4], in assay [5] and in [7]. Further, in assay [8], the molecule was called inactive. For the same molecule, the AC50 in assay [6] is 54 µM (active); in assay [9], 13.8 µM (active); in assay [10] it was 40.1 µM (active).

As to `CCCN(C1CCN(C(=O)C2CCNCC2)CC1)[C@@H]1CCc2ccc(OC)cc2C1`, the outcome in assay [1], in [2], in [4], in assay [6], in [8] and in assay [9] was inactive. Also, the AC50 in [3] was 100 µM (active); in assay [5] it was 67.5 µM (active); in [7] it was 100 µM (active); in assay [10], 95 µM (active).

Take `O=c1n(CC2CO2)c(=O)n(CC2CO2)c(=O)n1CC1CO1` (centres undefined): the AC50 in assay [1] is 0.225 µM (active); in assay [3], 1.8 µM (active); in assay [4] it was 24.4 µM (active); in assay [5] it was 27.8 µM (active); in assay [7], 50 µM (active); in assay [8], 11.3 µM (active). For the same molecule, the concentration at half-maximal activity (AC50) in [9] was 0.224 µM (active); in assay [10] it was 10.7 µM (active). Further, the result in assay [2] and in assay [6] was inactive.

For `Cc1[nH]cnc1C[C@H]1CCc2c(C)c3ccccc3n2C1=O`, the AC50 in assay [1] is 146 µM (active); in assay [3], 55.7 µM (active); in assay [8], 97 µM (active); in assay [9], 69.7 µM (active); in [10], 24.5 µM (active). Besides, the call in assay [2], in [5], in assay [6] and in assay [7] was inactive.

Consider `CCCCCCc1ccc(O)cc1O`, for which the concentration at half-maximal activity (AC50) in assay [1] was 89.8 µM (active); in assay [3] it was 103 µM (active); in assay [5], 95.4 µM (active); in assay [6], 46.1 µM (active); in assay [7], 125 µM (active); in [8], 104 µM (active). Also, the AC50 in [10] was 71.5 µM (active). In addition, the outcome in assay [2], in [4] and in [9] was inactive.

In the case of `Cn1c(=O)cc(Oc2ccc(F)cc2F)c2cnc(NCC(C)(C)O)nc21`, the molecule was classed as inactive in assay [1], in [2], in assay [3], in assay [4], in assay [5] and in assay [6]. Besides, the outcome in [7], in assay [8] and in assay [10] was inactive. The AC50 in assay [9] was 112 µM (active).

Regarding `COc1ccc(-n2nc(C(F)F)cc2-c2ccc(S(C)=O)cc2)cc1` (centres undefined), the concentration at half-maximal activity (AC50) in assay [1] is 49.5 µM (active); in assay [6], 5.03 µM (active); in [10], 72.8 µM (active). Moreover, the molecule was classed as inactive in assay [2], in [3], in assay [4], in assay [5], in assay [7] and in [8]. Moreover, the molecule was classed as inactive in assay [9].

As for `Fc1ccccc1[C@@H](F)COC1CCC(Nc2ncnc3[nH]ncc23)CC1` (some centres undefined), the AC50 in assay [1] is 62.3 µM (active); in assay [3], 52.4 µM (active); in [4], 78.4 µM (active); in [9] it was 50.1 µM (active); in assay [10] it was 59 µM (active). Further, the call in assay [2], in assay [5], in assay [6], in assay [7] and in [8] was inactive.

Take `CC(C)(O)c1coc(S(=O)(=O)NC(=O)Nc2c3c(cc4c2CCC4)CCC3)c1`: the molecule was called inactive in assay [1], in assay [2], in assay [3], in assay [5], in assay [6] and in [7]. In addition, the call in assay [8], in [9] and in assay [10] was inactive.

`CC(=O)OCCC(C)C`: the molecule was classed as inactive in assay [1], in [2], in assay [3], in assay [5], in assay [6] and in assay [7]. The result in assay [8], in [9] and in assay [10] was inactive.

Take `CCC(C)(C)C(=O)O[C@H]1C[C@@H](C)C=C2C=C[C@H](C)[C@H](CC[C@@H]3C[C@@H](O)CC(=O)O3)[C@H]21`: the concentration at half-maximal activity (AC50) was 2.85 µM (active) in assay [1]; 123 µM (active) in assay [3]; 2.96 µM (active) in [5]; 105 µM (active) in assay [6]; 3.97 µM (active) in [7]; 89.3 µM (active) in assay [8]. In addition, the AC50 in [10] was 26.8 µM (active). Besides, the molecule was called inactive in assay [2], in [4] and in assay [9].

As for `CC/C(=C\C(=N/O)C(N)=O)C(C)[N+](=O)[O-]` (centres undefined), the call in [1], in assay [2], in assay [3], in assay [5], in assay [6] and in [7] was inactive. Further, the result in [8], in assay [9] and in assay [10] was inactive.

With `CC(C)CCCCCCCOC(=O)CCCCC(=O)OCCCCCCCC(C)C`, the result in assay [1], in assay [2], in assay [3], in [5], in assay [6] and in [7] was inactive. The result in [8], in assay [9] and in assay [10] was inactive.

On to `CCOC(=O)CC(CC(=O)OCC)(OC(C)=O)C(=O)OCC`, for which the outcome in assay [1], in assay [2], in [3], in [5], in assay [6] and in [7] was inactive. In [8], the call was inactive. In addition, the AC50 in [9] is 82.1 µM (active); in assay [10], 45.8 µM (active).
